Among all 69,000 compounds or so, about 8,600 (12%) showed an effect of 50% or more. This excerpt belongs to a sample that is enriched for strong results.
The molecules below were run on Plasmodium berghei (assay: Screen against P. berghei liver stage (PbLuc), transformed with Luciferase, at 10uM). Settings: tested at 10 uM.
Assay type: functional, HepG2

| SMILES | INHIBITION [%] |
| --- | --- |
| Fc1ccccc1-c1nnn(CCCc2nn[nH]n2)n1 | 78.8 |
| O=C(CCc1ccsc1)Nc1ccnn1C1CCS(=O)(=O)C1 (stereo unspecified) | 54.3 |
| Cc1cc(C[C@@H]2CCC[C@H]2NCc2c[nH]nc2-c2ccccc2)on1 | 5.56 |
| Oc1ccccc1-c1n[nH]c(C2CCCO2)n1 (stereo unspecified) | -3.11 |
| Cn1ccc(C(=O)N2CCOC(c3ccc(C(N)=O)cn3)C2)n1 (stereo unspecified) | 22 |
| CN1CC(C)(C)CN(C(=O)CCc2ccccc2)CC1=O | 24.5 |
| Cc1cnc(N2CCC3(CCN(CC4CCCC4)C3=O)CC2)nc1 | -9.74 |
| CCn1cnnc1CNC(=O)N1CCN(c2nc(C)c(C)s2)CC1 | 60.5 |
| c1cncc(N2CCC(c3ccncc3)CC2)c1 | 26.221 |
| CC(O)CN1CCC(CNCc2cccc(C(=O)N(C)C)c2)CC1 (stereo unspecified) | -38.7 |
| Cc1cnn(CC2CN(Cc3nc(C)c4ccccc4n3)CCO2)c1 (stereo unspecified) | 35.3 |
| CCC[C@@H]1CN(c2ncnc3ccsc23)C[C@H]1NS(C)(=O)=O | -3.58 |
| CCc1nc(NCCCn2cccn2)c2c(n1)c(C)nn2CC | 64 |
| CN(Cc1ccc(C#N)cc1)C(=O)c1ccnc(OC2CCC2)c1 | 51.4 |
| O=c1c(NCCc2ccc(O)cc2)c(NCc2ccncc2)c1=O | 32.1 |
| c1cc2c(c(-c3cc(N4CCOCC4)ncn3)c1)CCNC2 | 58.6 |
| CCC(CC)NC(=O)Cn1cc(-c2ccccc2)cn1 | 48.4 |
| CCN1CCN(C2CCN(C(C(N)=O)c3ccccc3)CC2)C1=O (stereo unspecified) | 61.1 |
| COC(=O)C1=C(C)N=C2SCC(=O)N2C1c1cn(C)nc1C (stereo unspecified) | 12.6 |
| Cc1noc(NC(=O)c2ccc(Br)cc2)n1 | 91.5 |
| NC(=O)c1cccnc1N1C[C@H]2CC[C@@H](C1)N(Cc1ccccn1)C2=O | 43.8 |
| COCCN1CCC2(CC1)CC(CC(N)=O)c1ccc(F)cc12 (stereo unspecified) | -8.85 |

| SMILES | INHIBITION [%] |
| --- | --- |
| CC(C)(CNC1CCCN(Cc2ccccn2)C1)CN1CCOCC1 (stereo unspecified) | 33 |
| Cc1cc(SC(C)(C)C)ccc1NC(=O)CNC(N)=O | 22.2 |
| NC(=O)CSc1ccccc1NC(=O)C1CCCC1 | -53.6 |
| Cc1ccc(OC2(C(=O)NC(C)Cc3ccsc3)CCNCC2)cc1 (stereo unspecified) | -8.75 |
| CS(=O)(=O)N1CCCC(Cc2cncc(Br)c2)CC1 (stereo unspecified) | 29.3 |
| O=C(CC1[C@H]2CN(C(=O)CO)C[C@@H]12)Nc1cccnc1 (stereo partly specified) | 42.6 |
| CC1CN(CC(=O)Nc2cccnc2)CCN1c1nccs1 (stereo unspecified) | 52.7 |
| COc1cc(C(C)=O)ccc1OC12CCCN(CC1)C2 (stereo unspecified) | 47.7 |
| Cc1nc(C2CCCN(C(=O)c3ccc(Cl)cn3)C2)no1 (stereo unspecified) | -2.53 |
| CCN(Cc1ccncc1)S(C)(=O)=O | 14.3 |
| CCc1nnc(CN(C)c2nc(C3CCCC3)nc3c2cnn3C)o1 | 1.81 |
| CSc1nc2ccsc2c(=O)n1CC(=O)NC1CCCCC1 | 26.6 |
| CNC(=O)CN1CCc2c(CNc3nccs3)n[nH]c2C1 | -4.88 |
| Cc1csc2c(C3CCN(CCCOc4ccccc4)CC3)nc(C)n12 | 46.7 |
| COc1ccccc1OCCNCc1c(C)nn(C)c1N(C)C | -11.98 |
| NCC1Cc2cc(-c3cncc(C(=O)N4CCCCC4)n3)cc(F)c2O1 (stereo unspecified) | 18.3 |
| COc1ccc(CN2C[C@H]3CC[C@](O)(c4ccc(C)cn4)[C@H]3C2)c(F)c1 | 27.3 |
| Cc1ocnc1C(=O)Nc1ccc(-c2nnc(N(C)C)o2)cc1 | -128 |
| Cc1n[nH]c(C2CN(C(=O)c3csnn3)CCO2)n1 (stereo unspecified) | 35.1 |
| COc1cc(C)nc(N2CCN(C(C)c3nc(C)no3)CC2)n1 (stereo unspecified) | -72.5 |
| CCn1cc2c(n1)C(COC)CN(Cc1ccoc1)C2 (stereo unspecified) | 58.7 |
| CN1CC[C@@H]2[C@@H](CO[C@H]2CNC(=O)c2nccn2C)C1 | -17.7 |

| SMILES | INHIBITION [%] |
| --- | --- |
| CCC(=O)c1ccc(OCC(=O)N(C)C(C)c2ccon2)cc1 (stereo unspecified) | 20.6 |
| COc1ccc(Cn2c(CCc3c(C)n[nH]c3C)n[nH]c2=O)cc1 | -5.08 |
| CC1CN(CC(=O)NCc2ccccc2)CCN1Cc1nccn1C (stereo unspecified) | 22.93 |
| CCOCc1nc2c(c(NC(CC)c3cccnc3)n1)CCNCC2 (stereo unspecified) | 53.5 |
| Fc1cccc(C2CCCCN2Cc2nc(-c3cnccn3)no2)c1 (stereo unspecified) | -12.6 |
| CN1CCNCC(Cc2cnc3ccccc3c2)C1 (stereo unspecified) | 52.7 |
| O=C(c1ccncc1)N1C[C@@H](OCc2cccnc2)[C@H]2OCCC[C@H]21 | 10.6 |
| CN(CC(O)C1CC1)C(=O)Nc1cc(F)cc(Br)c1 (stereo unspecified) | -54.5 |
| O=C(NCCCn1nc2ccccn2c1=O)NCC(C1CC1)C1CC1 | -20 |
| CCC(Nc1nc(CCN)nc2ccccc12)c1cc(C)ccn1 (stereo unspecified) | -1.25 |
| CCS(=O)(=O)N1CC[C@@H]2[C@H]1CCC(=O)N2CCOC | 24.9 |
| Cc1cc(CN2CCc3cncnc3C2)on1 | -40.5 |
| CC(=O)NCCC(Cc1ccccc1)c1ccco1 (stereo unspecified) | -24.6 |
| CCn1c(Cn2cncn2)nnc1C1CCN(CC2[C@H]3CNC[C@@H]23)CC1 (stereo partly specified) | 57.1 |
| COc1ncccc1C(=O)N1CC[C@H]2C[C@@H](C)O[C@@H]2C1 | -40.3 |
| O=C(Nc1cccnc1)C1CN(C(=O)c2ccc3c(c2)OCO3)C1 | 34.6 |
| CS(=O)(=O)N1CCC(NC(=O)COc2ccc(Br)cc2Cl)CC1 | 45.1 |
| NC(=O)C(Cc1ccccc1)NS(=O)(=O)Cc1ccccc1Cl (stereo unspecified) | 9.75 |
| O=C(CN1CCCC1)N1CCCC(CNS(=O)(=O)Cc2ccccc2)C1 (stereo unspecified) | 51.3 |
| Cn1cc(CC2CCN(C(=O)NCCCc3ccc(O)cc3)C2)cn1 (stereo unspecified) | 49.2 |
| Cc1nn(C)c2nc(C(C)C)cc(C(=O)Nc3n[nH]c(C4CC4)n3)c12 | 45.3 |
| Cc1n[nH]c(C)c1CCC(=O)N[C@@H]1CCC[C@@H](Oc2ccccc2)[C@@H]1O | -18.8 |
